In PubChem BioAssay AID1159580 (chemical genetic matrix, 2015):
About 2,000 (36%) of roughly 5,500 compounds were called active. Inconclusive results (about 18%) are left out. This is one part of the list. Values without a mark were called inactive. Rule as the data show it: active = normalized growth mostly below about 0.91 (no sharp cut-off); inconclusive = no clear call, values can overlap the other calls; inactive = mostly above about 0.92.

Test: chemical genetic growth profiling, strain panel (AID 1159580);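 also: tested at 20 µM; growth read once vehicle control cultures reached saturation at 30 °C; 1 = growth at the plate median or of vehicle wells; lower values mean less growth of the strain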
Settings: growth OD

What does the source list for `COc1cc(O)c2c(c1)C(=O)c1cc(C)cc(O)c1C2=O`?
normalized growth (S. cerevisiae deletion strains, locus YJR075W, strain HOC1, stronger effect = lower value): 1; normalized growth (S. cerevisiae deletion strains, locus YKL009W, strain mrt4, stronger effect = lower value): 0.921; normalized growth (S. cerevisiae deletion strains, locus YKL068W, stronger effect = lower value): 1.01; normalized growth (S. cerevisiae deletion strains, locus YKL085W, strain MDH1 (second series), stronger effect = lower value): 0.98; normalized growth (S. cerevisiae deletion strains, locus YKL085W, strain MDH1, stronger effect = lower value): 0.98; normalized growth (S. cerevisiae deletion strains, locus YKL160W, strain elf1, stronger effect = lower value): 0.997; normalized growth (S. cerevisiae deletion strains, locus YKL190W, strain CNB1, stronger effect = lower value): 1.02; normalized growth (S. cerevisiae deletion strains, locus YKR001C, strain vps1, stronger effect = lower value): 1.02; normalized growth (S. cerevisiae deletion strains, locus YKR026C, strain gcn3, stronger effect = lower value): 0.997; normalized growth (S. cerevisiae deletion strains, locus YKR091W, strain srl3, stronger effect = lower value): 0.981; normalized growth (S. cerevisiae deletion strains, locus YLL001W, strain dnm1, stronger effect = lower value): 0.994; normalized growth (S. cerevisiae deletion strains, locus YLL026W, stronger effect = lower value): 0.995; normalized growth (S. cerevisiae deletion strains, locus YLL041C, strain sdh2, stronger effect = lower value): 0.988; normalized growth (S. cerevisiae deletion strains, locus YLR027C, strain aat2, stronger effect = lower value): 0.986; normalized growth (S. cerevisiae deletion strains, locus YLR039C, strain RIC1, stronger effect = lower value): 0.846; normalized growth (S. cerevisiae deletion strains, locus YLR058C, strain SHM2, stronger effect = lower value): 1; normalized growth (S. cerevisiae deletion strains, locus YLR102C, strain apc9, stronger effect = lower value): 0.997; normalized growth (S. cerevisiae deletion strains, locus YLR113W, strain HOG1, stronger effect = lower value): 0.979; normalized growth (S. cerevisiae deletion strains, locus YLR221C, strain rsa3, stronger effect = lower value): 0.995; normalized growth (S. cerevisiae deletion strains, locus YLR258W, strain gsy2, stronger effect = lower value): 0.978; normalized growth (S. cerevisiae deletion strains, locus YLR262C, strain YPT6 (second series), stronger effect = lower value): 0.845 (active); normalized growth (S. cerevisiae deletion strains, locus YLR262C, strain YPT6, stronger effect = lower value): 0.884; normalized growth (S. cerevisiae deletion strains, locus YLR268W, strain sec22, stronger effect = lower value): 0.924; normalized growth (S. cerevisiae deletion strains, locus YLR320W, strain mms22, stronger effect = lower value): 0.962; normalized growth (S. cerevisiae deletion strains, locus YLR330W, strain CHS5, stronger effect = lower value): 1.01; normalized growth (S. cerevisiae deletion strains, locus YLR342W, strain FKS1 (second series), stronger effect = lower value): 1.02; normalized growth (S. cerevisiae deletion strains, locus YLR342W, strain FKS1, stronger effect = lower value): 0.994; normalized growth (S. cerevisiae deletion strains, locus YLR357W, strain rsc2, stronger effect = lower value): 0.945; normalized growth (S. cerevisiae deletion strains, locus YLR370C, strain arc18, stronger effect = lower value): 0.986; normalized growth (S. cerevisiae deletion strains, locus YLR371W, strain rom2, stronger effect = lower value): 1; normalized growth (S. cerevisiae deletion strains, locus YLR384C, strain iki3, stronger effect = lower value): 0.977; normalized growth (S. cerevisiae deletion strains, locus YLR418C, strain cdc73, stronger effect = lower value): 1; normalized growth (S. cerevisiae deletion strains, locus YML016C, strain PPZ1, stronger effect = lower value): 1.01; normalized growth (S. cerevisiae deletion strains, locus YML032C, strain rad52, stronger effect = lower value): 0.812 (active); normalized growth (S. cerevisiae deletion strains, locus YML120C, strain ndi1, stronger effect = lower value): 1; normalized growth (S. cerevisiae deletion strains, locus YML124C, strain tub3, stronger effect = lower value): 1; normalized growth (S. cerevisiae deletion strains, locus YMR058W, strain fet3, stronger effect = lower value): 1.01; normalized growth (S. cerevisiae deletion strains, locus YMR078C, strain ctf18, stronger effect = lower value): 0.982; normalized growth (S. cerevisiae deletion strains, locus YMR125W, strain sto1, stronger effect = lower value): 0.995; normalized growth (S. cerevisiae deletion strains, locus YMR129W, stronger effect = lower value): 0.992; normalized growth (S. cerevisiae deletion strains, locus YMR205C, strain PFK2, stronger effect = lower value): 0.97; normalized growth (S. cerevisiae deletion strains, locus YMR223W, strain ubp8, stronger effect = lower value): 0.974; normalized growth (S. cerevisiae deletion strains, locus YMR231W, strain pep5, stronger effect = lower value): 0.979; normalized growth (S. cerevisiae deletion strains, locus YMR263W, strain SAP30, stronger effect = lower value): 1.01; normalized growth (S. cerevisiae deletion strains, locus YMR307W, strain GAS1, stronger effect = lower value): 0.931; normalized growth (S. cerevisiae deletion strains, locus YNL067W, strain RPL9B, stronger effect = lower value): 0.989; normalized growth (S. cerevisiae deletion strains, locus YNL071W, strain lat1, stronger effect = lower value): 0.998; normalized growth (S. cerevisiae deletion strains, locus YNL128W, strain TEP1, stronger effect = lower value): 1.02; normalized growth (S. cerevisiae deletion strains, locus YNL153C, strain GIM3, stronger effect = lower value): 1; normalized growth (S. cerevisiae deletion strains, locus YNL183C, strain NPR1, stronger effect = lower value): 0.99; normalized growth (S. cerevisiae deletion strains, locus YNL209W, strain ssb2, stronger effect = lower value): 0.985; normalized growth (S. cerevisiae deletion strains, locus YNL233W, strain BNI4, stronger effect = lower value): 0.986; normalized growth (S. cerevisiae deletion strains, locus YNL248C, strain rpa49, stronger effect = lower value): 0.987; normalized growth (S. cerevisiae deletion strains, locus YNL250W, strain rad50, stronger effect = lower value): 0.834 (active); normalized growth (S. cerevisiae deletion strains, locus YNL271C, strain bni1, stronger effect = lower value): 0.996; normalized growth (S. cerevisiae deletion strains, locus YNL298W, strain CLA4, stronger effect = lower value): 0.91; normalized growth (S. cerevisiae deletion strains, locus YNL307C, strain MCK1, stronger effect = lower value): 0.862 (active); normalized growth (S. cerevisiae deletion strains, locus YNL322C, strain KRE1 (second series), stronger effect = lower value): 0.974; normalized growth (S. cerevisiae deletion strains, locus YNL322C, strain KRE1, stronger effect = lower value): 1.01; normalized growth (S. cerevisiae deletion strains, locus YNR049C, strain mso1, stronger effect = lower value): 0.987; normalized growth (S. cerevisiae deletion strains, locus YNR052C, strain pop2, stronger effect = lower value): 0.992; normalized growth (S. cerevisiae deletion strains, locus YOL006C, strain TOP1, stronger effect = lower value): 0.775; normalized growth (S. cerevisiae deletion strains, locus YOL012C, strain htz1): 1.44; normalized growth (S. cerevisiae deletion strains, locus YOL147C, strain pex11, stronger effect = lower value): 1.02; normalized growth (S. cerevisiae deletion strains, locus YOR001W, strain rrp6, stronger effect = lower value): 1.01; normalized growth (S. cerevisiae deletion strains, locus YOR061W, strain CKA2, stronger effect = lower value): 1; normalized growth (S. cerevisiae deletion strains, locus YOR069W, strain VPS5, stronger effect = lower value): 1.12 [resistant] (active); normalized growth (S. cerevisiae deletion strains, locus YOR070C, strain gyp1, stronger effect = lower value): 0.979; normalized growth (S. cerevisiae deletion strains, locus YOR080W, strain dia2, stronger effect = lower value): 0.978; normalized growth (S. cerevisiae deletion strains, locus YOR083W, strain WHI5, stronger effect = lower value): 0.984; normalized growth (S. cerevisiae deletion strains, locus YOR106W, strain vam3, stronger effect = lower value): 0.991; normalized growth (S. cerevisiae deletion strains, locus YOR136W, strain idh2, stronger effect = lower value): 0.997; normalized growth (S. cerevisiae deletion strains, locus YOR144C, strain elg1, stronger effect = lower value): 1; normalized growth (S. cerevisiae deletion strains, locus YOR184W, strain ser1, stronger effect = lower value): 0.971; normalized growth (S. cerevisiae deletion strains, locus YOR231W, strain MKK1, stronger effect = lower value): 1.02; normalized growth (S. cerevisiae deletion strains, locus YOR265W, strain rbl2, stronger effect = lower value): 0.983; normalized growth (S. cerevisiae deletion strains, locus YOR270C, strain vph1, stronger effect = lower value): 0.978; normalized growth (S. cerevisiae deletion strains, locus YOR290C, strain snf2, stronger effect = lower value): 0.93; normalized growth (S. cerevisiae deletion strains, locus YOR316C, strain cot1, stronger effect = lower value): 1; normalized growth (S. cerevisiae deletion strains, locus YPL051W, strain arl3, stronger effect = lower value): 0.939; normalized growth (S. cerevisiae deletion strains, locus YPL055C, strain LGE1, stronger effect = lower value): 0.999; normalized growth (S. cerevisiae deletion strains, locus YPL078C, strain atp4, stronger effect = lower value): 1; normalized growth (S. cerevisiae deletion strains, locus YPL106C, strain sse1, stronger effect = lower value): 0.973; normalized growth (S. cerevisiae deletion strains, locus YPL240C, strain hsp82, stronger effect = lower value): 0.98; normalized growth (S. cerevisiae deletion strains, locus YPL256C, strain CLN2, stronger effect = lower value): 1.03; normalized growth (S. cerevisiae deletion strains, locus YPR119W, strain clb2, stronger effect = lower value): 0.984; normalized growth (S. cerevisiae deletion strains, locus YPR141C, strain kar3, stronger effect = lower value): 1.01; normalized growth (S. cerevisiae deletion strains, locus YPR163C, strain tif3, stronger effect = lower value): 0.949; normalized growth (S. cerevisiae deletion strains, locus YPR167C, strain met16, stronger effect = lower value): 0.999; normalized growth (S. cerevisiae deletion strains, strain wtn01, stronger effect = lower value): 0.995; normalized growth (S. cerevisiae strains, strain wild type, stronger effect = lower value): 1.01
